PubChem BioAssay (NCI)
About 83,000 compounds went through this panel and 20% of them were active in at least one assay; those are over-represented in the sample as a whole.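 For each line, cells grew in 96-well plates with the test compound present at a single concentration for 48 hours.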

How the values were obtained:
Test in all cases: NCI-60 one-dose screen, 48 h (100 = growth as untreated, 0 = no growth, -100 = all killed)
Settings in all cases: 10 µM unless noted; active means growth percent below 10; inactive means the rest
NCI-H23 lung = system: NCI-H23 lung
NCI-H226 lung = system: NCI-H226 lung
NCI-H322M lung = system: NCI-H322M lung
HOP-62 NSCLC = system: HOP-62 NSCLC
NCI-H460 lung = system: NCI-H460 lung
HOP-92 NSCLC = system: HOP-92 NSCLC
NCI-H522 lung = system: NCI-H522 lung
A549/ATCC NSCLC = system: A549/ATCC NSCLC
786-0 renal = system: 786-0 renal
COLO 205 colon = system: COLO 205 colon
DU-145 prostate = system: DU-145 prostate
K-562 leukemia = system: K-562 leukemia
MALME-3M melanoma = system: MALME-3M melanoma
MDA-MB-231 breast = system: MDA-MB-231 breast
RXF 393 renal = system: RXF 393 renal
SF-268 CNS = system: SF-268 CNS
SF-295 CNS = system: SF-295 CNS
SF-539 CNS = system: SF-539 CNS
UACC-257 melanoma = system: UACC-257 melanoma
M14 melanoma = system: M14 melanoma

Measured: growth

CC(C)Sc1ncnc2nc[nH]c12
inactive: NCI-H23 lung 114% | NCI-H226 lung 102% | NCI-H322M lung 122% | HOP-62 NSCLC 105% | NCI-H460 lung 99.4% | HOP-92 NSCLC 91.7% | NCI-H522 lung 109% | A549/ATCC NSCLC 91.6% | 786-0 renal 101% | COLO 205 colon 96.8% | DU-145 prostate 121% | K-562 leukemia 113% | MALME-3M melanoma 109% | MDA-MB-231 breast 105% | RXF 393 renal 93% | SF-268 CNS 121% | SF-295 CNS 107% | SF-539 CNS 100% | UACC-257 melanoma 91.7% | M14 melanoma 105%

CCNC(=O)Oc1ccc[nH]c1=O
inactive: NCI-H23 lung 105% | NCI-H226 lung 115% | NCI-H322M lung 102% | HOP-62 NSCLC 102% | NCI-H460 lung 102% | HOP-92 NSCLC 94% | NCI-H522 lung 88.4% | A549/ATCC NSCLC 91.8% | 786-0 renal 100% | COLO 205 colon 117% | DU-145 prostate 117% | K-562 leukemia 93.4% | MALME-3M melanoma 103% | MDA-MB-231 breast 109% | RXF 393 renal 116% | SF-268 CNS 118% | SF-295 CNS 106% | SF-539 CNS 98.2% | UACC-257 melanoma 97.8%

CC(=O)CSc1ncnc2nc[nH]c12
inactive: NCI-H23 lung 106% | NCI-H226 lung 92.1% | NCI-H322M lung 115% | HOP-62 NSCLC 84.8% | NCI-H460 lung 98.4% | HOP-92 NSCLC 69.6% | NCI-H522 lung 72.8% | A549/ATCC NSCLC 87.3% | 786-0 renal 91.7% | COLO 205 colon 97.6% | DU-145 prostate 94.3% | K-562 leukemia 82.9% | MALME-3M melanoma 93.4% | MDA-MB-231 breast 87.5% | RXF 393 renal 89.9% | SF-268 CNS 105% | SF-295 CNS 99.7% | SF-539 CNS 94.8% | UACC-257 melanoma 78.3% | M14 melanoma 59.2%

O=[n+]1ccn([O-])c2ccccc21
inactive: NCI-H23 lung 96% | NCI-H226 lung 89.8% | NCI-H322M lung 104% | HOP-62 NSCLC 95% | NCI-H460 lung 102% | HOP-92 NSCLC 78.6% | NCI-H522 lung 118% | A549/ATCC NSCLC 113% | 786-0 renal 103% | COLO 205 colon 100% | DU-145 prostate 105% | K-562 leukemia 109% | MALME-3M melanoma 98.3% | MDA-MB-231 breast 94.6% | RXF 393 renal 89.5% | SF-268 CNS 95.8% | SF-295 CNS 107% | SF-539 CNS 99.1% | UACC-257 melanoma 133% | M14 melanoma 96.7%

O=c1[nH]c(=O)c2cc(Cl)cc(Cl)c2[nH]1
inactive: NCI-H23 lung 101% | NCI-H226 lung 96.8% | NCI-H322M lung 94.8% | HOP-62 NSCLC 113% | NCI-H460 lung 112% | HOP-92 NSCLC 104% | NCI-H522 lung 99.7% | A549/ATCC NSCLC 108% | 786-0 renal 101% | COLO 205 colon 117% | DU-145 prostate 136% | K-562 leukemia 106% | MALME-3M melanoma 116% | MDA-MB-231 breast 107% | RXF 393 renal 113% | SF-268 CNS 109% | SF-295 CNS 114% | SF-539 CNS 99.5% | UACC-257 melanoma 93%

CC(=O)[C@@]1(O)CC[C@H]2[C@@H]3CC[C@@H]4CC(=O)CC[C@]4(C)[C@H]3[C@@H](O)C[C@@]21C
inactive: NCI-H23 lung 96.9% | NCI-H226 lung 95.9% | NCI-H322M lung 105% | HOP-62 NSCLC 74.2% | NCI-H460 lung 110% | HOP-92 NSCLC 84.3% | NCI-H522 lung 88.4% | A549/ATCC NSCLC 81.7% | 786-0 renal 99.2% | COLO 205 colon 95.3% | DU-145 prostate 111% | K-562 leukemia 94.9% | MALME-3M melanoma 108% | MDA-MB-231 breast 99.6% | RXF 393 renal 105% | SF-268 CNS 99.1% | SF-295 CNS 91.9% | SF-539 CNS 96.8%

CCNCC(C)(C)O
inactive: NCI-H23 lung 99.1% | NCI-H226 lung 105% | NCI-H322M lung 98% | HOP-62 NSCLC 100% | NCI-H460 lung 113% | HOP-92 NSCLC 84.4% | NCI-H522 lung 109% | A549/ATCC NSCLC 96.1% | 786-0 renal 103% | COLO 205 colon 113% | DU-145 prostate 118% | K-562 leukemia 111% | MALME-3M melanoma 100% | MDA-MB-231 breast 94.9% | RXF 393 renal 117% | SF-268 CNS 119% | SF-295 CNS 103% | SF-539 CNS 102% | UACC-257 melanoma 98.7%

Cc1cc2c(C(C)C)c(O)c(O)c(C=Nc3ccccc3[N+](=O)[O-])c2c(O)c1-c1c(C)cc2c(C(C)C)c(O)c(O)c(C=Nc3ccccc3[N+](=O)[O-])c2c1O
inactive: NCI-H23 lung 71.4% | NCI-H226 lung 82.8% | NCI-H322M lung 89.2% | HOP-62 NSCLC 83.4% | NCI-H460 lung 87% | HOP-92 NSCLC 61% | NCI-H522 lung 64.4% | A549/ATCC NSCLC 52% | 786-0 renal 96.1% | COLO 205 colon 94.7% | DU-145 prostate 94.6% | K-562 leukemia 34.9% | MALME-3M melanoma 93.5% | MDA-MB-231 breast 74.4% | RXF 393 renal 83.2% | SF-268 CNS 73.5% | SF-295 CNS 82% | SF-539 CNS 97.2% | UACC-257 melanoma 92.6% | M14 melanoma 88%
